Results reported in PubChem BioAssay.

Assay: probe aLAP1 signal on lysate-treated microarray – cell lysate, small-molecule microarray, COS7 lysate, primary screen (AID 1124);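 also: lysate comes from COS7 cells expressing LAP1 and is applied at 0.3 µg/mL; score merges spot fluorescence near 667 nm with signal-to-noise over triplicate slides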
Settings: probe aLAP1, fluorescence, higher = more signal

Compound	composite z-score
CC(C)[Si]1(C(C)C)OCc2cc(C3CC3)nc(-c3ccc(Oc4ccccc4)cc3)c21	-0.238
O=C1NC(=O)C2C1C=CC(C(O)c1ccco1)N2Nc1ccc(Cl)cc1Cl (stereo unspecified)	0.317
Cc1ccc(N2C(=O)c3ccccc3[C@@H](C(=O)NCCCN(C)C)[C@@H]2c2ccc(CO)cc2)nc1	-0.225
CCCCCCc1nc(Cc2cc(OC)c(OC)c(OC)c2)cc2c1[Si](C(C)C)(C(C)C)OC2	-0.0343
CCOC(=O)C1=C[C@@H](C(C)(C)C)N(S(=O)(=O)c2ccc(C)cc2)[C@H]1c1cccc2ccccc12	0.0493
COc1cc2c(cc1O)C(c1cccs1)N(Cc1cc3c(cc1Br)OCO3)CC2 (stereo unspecified)	1.03
C=CCNC(=O)[C@@H]1[C@H]2C(=O)O[C@H](c3ccccc3)[C@H](c3ccccc3)N2[C@H](c2ccccc2OCCO)[C@@]12C(=O)Nc1ccc(C#CCC(C(=O)OC)C(=O)OC)cc12	1.62
C=CCN1C(=O)[C@]2(CCS(=O)(=O)c3ccccc3)N=C(c3ccc(OCCCO)cc3)O[C@@H]2c2ccccc21	1.31
CC(c1ccccc1)C(O)C1C=CC2C(=O)N(C)C(=O)C2N1Nc1ccccc1 (stereo unspecified)	0.406
N#Cc1ccc(NN2C(C(O)c3ccc(Br)cc3)C=CC3C(=O)N(c4ccccc4)C(=O)C32)cc1 (stereo unspecified)	1.35
COc1ccc([Si](C)(C)[C@@H]2[C@@H](CCO)O[C@]3(C(=O)N(Cc4cccc(NC(=O)[C@H](C)O)c4)c4ccccc43)[C@H]2C)cc1	0.523
CCCCC(CC)C(O)C1C=CC2C(=O)N(C)C(=O)C2N1Nc1ccccc1 (stereo unspecified)	0.245
COCCOC(=O)N1C(=O)[C@@]2(c3cc(C#CCCO)ccc31)[C@H](c1ccc(OCCO)cc1)N1[C@H](c3ccccc3)[C@H](c3ccccc3)OC(=O)[C@H]1[C@@H]2C(=O)Nc1nc2ccccc2s1	0.559
[N-]=[N+]=NCc1ccccc1[C@@H]1OC(c2ccc(OCCCO)cc2)=N[C@]1(CCS(=O)(=O)c1ccccc1)C(=O)O	0.0649
O=C1C[C@]2(c3ccc([N+](=O)[O-])cc3)C(=O)N(C3CC3)c3cc(CO)ccc3[C@H]2N1CC12CC3CC(CC(C3)C1)C2	0.401
CCCC[C@@H]1C[C@H]1[C@@H](NC(=O)c1cccs1)c1ccccc1C(F)(F)F	0.588
O=C(Cc1ccccc1)[C@H]1C2C=CCCC(c3ccccc3)=C2CN1Cc1ccccc1 (stereo partly specified)	0.0448
COC(=O)[C@]1(CCS(=O)(=O)c2ccccc2)N=C(c2ccc(OCCCO)cc2)O[C@@H]1c1ccccc1N=[N+]=[N-]	0.612

Compound	composite z-score
COCCOC(=O)N1C(=O)[C@@]2(c3cc(C#CC4=CCCCC4)ccc31)[C@H](c1ccccc1OCCO)N1[C@H](c3ccccc3)[C@H](c3ccccc3)OC(=O)[C@H]1[C@@H]2C(=O)N1CCN(c2ncccn2)CC1	0.297
CN(C)C(=O)[C@@]1(Cc2ccccc2)N=C(c2ccc(OCCCO)cc2)O[C@H]1c1ccccc1	0.973
COc1ccc(C#Cc2ccc3c(c2)[C@]2(C(=O)N3)[C@H](C(=O)O)[C@H]3C(=O)O[C@H](c4ccccc4)[C@H](c4ccccc4)N3[C@@H]2c2ccc(O)cc2)cc1	0.577
CCCCC[C@H]1OC[C@@]23C=C(Br)[C@@H](CC12)[C@@]1(CO1)C3=O (stereo partly specified)	-0.144
CC1CC/C=C\[C@H]2OC34C=CCN(c5ccc(Cl)cc5)C(=O)[C@H]3N(C(C)CO)C(=O)[C@]4(C)C2C(=O)O1 (stereo partly specified)	1.27
COc1cc2c(cc1O)C(C1CC1)N(Cc1cccc(OC(F)(F)F)c1)CC2 (stereo unspecified)	0.762
COc1cc(C(O)C2C=CC3C(=O)N(C)C(=O)C3N2Nc2ccccc2)cc(OC)c1OC (stereo unspecified)	0.708
[N-]=[N+]=NCc1ccccc1[C@H]1OC(c2ccc(OCCCO)cc2)=N[C@@]1(Cc1ccccc1N=[N+]=[N-])C(=O)NCC(O)CO (stereo partly specified)	0.0939
COC(=O)[C@@]1(Cc2ccc(OC)cc2)[C@H]2c3cc(C(=O)N(C)C)n(Cc4ccc(OC(F)(F)F)cc4)c3C[C@H]2CN1C(=O)c1ccccc1	-0.0771
C=C(/C(=C/C[C@H](OC(C)=O)c1ccc(CO)o1)c1cnc2ccccc2c1)C(C)C	0.269
Cc1ccc(S[C@]2(C(=O)NCc3ccccc3)CC(=O)N(C3CCCCC3)[C@@H]2c2ccc(CO)cc2I)cc1	0.658
COc1ccc([Si](C)(C)[C@@H]2[C@@H](CC(=O)N3Cc4ccccc4C[C@H]3CO)O[C@]3(C(=O)N(Cc4ccc(N5C(=O)c6cccc7cccc5c67)cc4)c4ccccc43)[C@H]2C)cc1	-0.0469
CCOC(=O)C[C@H]1[C@H](OC(=O)c2ccccc2-c2ccccc2)[C@@H](NC(=O)c2ccc3ccccc3n2)c2cc(OCCCO)ccc2N1C(=O)Cc1ccc(OC)cc1	0.134
CCOc1cc(C(O)C2C=CC3C(=O)NC(=O)C3N2Nc2ccc(Cl)cc2Cl)ccc1O (stereo unspecified)	-0.587
Cc1ccc(NN2C(C(O)c3c(F)cccc3Cl)C=CC3C(=O)N(C4CCCCC4)C(=O)C32)cc1 (stereo unspecified)	-0.0134
CCOC(=O)C[C@H]1[C@H](OC(=O)c2ccc(-c3ccccc3)cc2)[C@@H](NC(=O)CC(C)C)c2cc(OCCCO)ccc2N1C(=O)c1ccc2ccccc2n1	-0.259
COC(=O)[C@@]1(Cc2ccccc2)[C@H]2c3cc(C(=O)N4CCCC4)n(CCc4ccccn4)c3C[C@H]2CN1C(=O)c1ccccc1	0.589
Cc1ccc(S[C@]2(C(=O)NC(C)C)CC(=O)N(Cc3cc(C(F)(F)F)cc(C(F)(F)F)c3)[C@@H]2c2ccc(CO)cc2)cc1	0.293
